Inconclusive results are not listed. Active and inactive are the calls of the source. Calls follow the shape of the dose curve; as a rule, active = well fitted cell-killing curve with a large enough effect; inconclusive = small, poorly fitted or top-dose-only effect; inactive = flat fitted curve, though single readings scatter.
Assay: Cell Viability - LYMP2-020 (AID 986);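 also: plate controls were DMSO only for no effect and tetraoctylammonium bromide at 92 µM for full effect; nearly all actives have a fitted effect of over 55% in size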
Details: series mostly up to 92.2 µM; activity change, negative = viability loss: at the top concentration
Source text: NIH Chemical Genomics Center [NCGC]
NIH Molecular Libraries Screening Centers Network [MLSCN]
National Institutes of Environmental Health Sciences [NIEHS]
National Toxicology Program [NTP]
We have developed a 1536-well cell-based assay for quantitative high throughput screening (qHTS) against a number of cell lines to determine in vitro cytotoxicity of small molecules. This particular assay uses a human lymphoblastoid cell line (LYMP2-020) purchased from Coriell Institute for Medical Research.
NCGC Assay Protocol Summary:
The CellTiter-Glo luminescent cell viability assay (Promega) is a homogeneous method to measure the number of viable cells in culture. The end point readout of this assay is based on quantitation of intracellular ATP, an indicator of metabolic activity, using the luciferase reaction. Luciferase catalyzes the oxidation of beetle Luciferin to oxyluciferin and light in the presence of ATP. The luminescent signal is proportional to amount of ATP present.
Using the CellTiter-Glo luminescent cell viability assay, the amount of cellular ATP was measured in the lymphoblastoid cell line with complete culture medium following compound treatment for 24 hours. The assay was performed in opaque white Kalypsys 1536-well plates. In the screen, tetraoctylammonium bromide was used as positive control. Library compounds were measured for their ability to cause acute toxicity in the cell line, as reflected by a decrease in intracellular ATP levels, in a concentration-dependent manner. […] AC50 values were determined from concentration-response data modeled with the standard Hill equation.
qHTS protocol for CellTiter Glo lymphoblastoid cellular assay
[Step] [Parameter] [Value] [Description]
1. Reagent; 5 uL; 2500 lymphoblastoid cells/well
2. Time; 5 hr; 37 C incubation
4. Controls; 23 nL; Tetraoctylammonium bromide 6.4pM to 92 uM
5. Time; 24 hr; 37 C incubation
6. Reagent; 5 uL; CellTiter Glo reagent
7. Time; 30 min; Room Temperature
8. Detection; Luminescence; Viewlux plate reader
Keywords: cell viability, cytotoxicity, lymphoblastoid cell line, luminescence, NTPHTS, NTPHTS_NCGC, NIEHS, DSSTox, MLSMR, MLSCN, NIH Roadmap, qHTS, NCGC

Row | Compound | activity change, negative = viability loss | Potency
1 | CCO | 7.12% (inactive) | –
2 | CC1(C)CC(N=C=O)CC(C)(CN=C=O)C1 (stereo not given) | -10.6% (inactive) | –
3 | O=C1c2ccccc2C(=O)C1c1ccc2ccccc2n1 | -21.5% (inactive) | –
4 | Cc1ccc([N+](=O)[O-])c(C)c1 | -3.81% (inactive) | –
5 | COc1ccc(/C=C/c2cc(OC)cc(=O)o2)cc1 | -2.53% (inactive) | –
6 | C/C=C\c1ccc(OC)cc1 | -6.16% (inactive) | –
7 | CC(C)=CCCC(C)CCO (stereo not given) | 5.71% (inactive) | –
8 | c1ccc2scnc2c1 | -7.78% (inactive) | –
9 | CN(C)C=O | – | inactive
10 | CC1=C2[C@H](/C=C(\C)C(=O)O)CC[C@@H](C)[C@H]2CC1 | -14.6% (inactive) | –
11 | Cc1ccccc1C | – | inactive
12 | CC(=O)OC/C=C(\C)CCC=C(C)C | 0.642% (inactive) | –
13 | CCCN(CCC)C(=O)SCC | -15.1% (inactive) | –
14 | C=CCOC(=O)c1ccccc1C(=O)OCC=C | -0.335% (inactive) | –
15 | O=C(/C=C/c1ccc(O)c(O)c1)O[C@@H](C(=O)O)[C@@H](OC(=O)/C=C/c1ccc(O)c(O)c1)C(=O)O | -11.3% (inactive) | –
16 | Cc1c(N=C=O)cccc1N=C=O | -14.7% (inactive) | –
17 | C=C(C)C1CC=C(C)C(O)C1 (stereo not given) | 4.54% (inactive) | –
18 | O=C(O)c1ccccc1 | 0.852% (inactive) | –
19 | c1ccc2c(c1)c1cccc3ccc4cccc2c4c31 | 8.93% (inactive) | –
20 | Cc1ccc([N+](=O)[O-])cc1N | -11.4% (inactive) | –

Row | Compound | activity change, negative = viability loss | Potency
21 | O=C(O)c1ccc(O)cc1O | – | inactive
22 | C1OCOCO1 | 4.31% (inactive) | –
23 | CCCCC(CC)CN (stereo not given) | – | inactive
24 | S=C1NC=NC2N=CNC12 (stereo not given) | -22.3% (inactive) | –
25 | Nc1ccc(S(=O)(=O)O)cc1 | 1.17% (inactive) | –
26 | Cc1cccc([N+](=O)[O-])c1C | 1.62% (inactive) | –
27 | c1ccccc1 | – | inactive
28 | CCCCCCCCO | -14.6% (inactive) | –
29 | C=CC(=C)CCC=C(C)C | -6.19% (inactive) | –
30 | O=NO | – | inactive
31 | ClCCCl | -3.09% (inactive) | –
32 | COC(=O)c1ccc(C=O)cc1 | 16.3% (inactive) | –
33 | CC1=CC(C)(C)Nc2ccccc21 | – | inactive
34 | CCCCCCCCCCCC(=O)O | – | inactive
35 | CCCCOCCO | – | inactive
36 | COc1cc(/C=C/c2ccccc2)oc(=O)c1 | -8.2% (inactive) | –
37 | COc1ccc2nc(N)sc2c1 | -11.9% (inactive) | –
38 | O=[N+]([O-])c1cccc(Cl)c1Cl | 1.06% (inactive) | –
39 | CCCCCCCCCCCCCC(=O)O | -8.63% (inactive) | –
40 | O=C(O)CC(C(=O)O)C(CC(=O)O)C(=O)O (stereo not given) | -1.63% (inactive) | –

Reference: PubChem BioAssay (NCATS)
